This is an account of results in PubChem BioAssay (NCATS).

Records with an inconclusive call do not appear. Where a call stands in place of a potency, no number is given. Unmarked numbers belong to inactive results. The source made the active and inactive calls. Calls come from the whole dose curve; tested in HEK293 reporter line.
Note: nearly all actives have a fitted effect of over 80% in size.
Potency is the fitted concentration of half-maximal effect.

The first assay can be described thus: qHTS for Inhibitors of the Functional Ribonucleoprotein Complex (vRNP) of Lassa (LASV) Arenavirus: Viability assay - alamar blue signal for LASV Primary Screen (AID 1347083). The settings on record: cell viability, alamar blue fluorescence (LASV minigenome counter-screen); series mostly up to 57.5 µM.
With `CC1(C)C[C@@H](O)[C@]2(C)CC[C@]3(C)C(=CCC4[C@@]5(C)CC[C@H](O)[C@](C)(CO)C5CC[C@]43C)[C@@H]2C1` (stereo partly specified), the Potency entry was “inactive”.
With `COc1cc2c(cc1OC)-c1cc3ccc4c(c3c[n+]1CC2)OCO4`, the Potency result is “inactive”.
As for `COc1ccc2ccc(=O)oc2c1CC(=O)C(C)C`, the Potency entry was “inactive”.
With `Cn1c2ccccc2c2c3c(c4c5ccccc5n(CCC#N)c4c21)CNC3=O`, the Potency was 485 nM (active).
As for `COc1ccc(-c2cc(=O)c3ccc(O)cc3o2)cc1`, the Potency result was “inactive”.
Regarding `COc1cc(C/C=C\c2ccccc2)c(OC)cc1O`, the Potency entry is “inactive”.
As to `CCCCN(CCCC)CC(O)c1cc(Cl)cc2c1-c1ccc(Cl)cc1C2=Cc1ccc(Cl)cc1` (stereo unspecified), the Potency entry is “inactive”.
In the case of `CC(C)(O)CC[C@H](OC(=O)c1ccccc1)[C@](C)(O)[C@H]1CC[C@@]2(O)C3=CC(=O)[C@@H]4C[C@@H](O)[C@H](O)C[C@]4(C)C3CC[C@]12C` (stereo partly specified), the Potency entry was “inactive”.
On to `N#CC(=Cc1ccc(O)c(O)c1)C(=O)NCc1ccccc1`, for which the Potency entry is “inactive”.
With `O=C[C@H](O)[C@@H](O)[C@H](O[C@H]1O[C@H](CO)[C@@H](O[C@H]2O[C@H](CO)[C@@H](O)[C@H](O)[C@H]2O)[C@H](O)[C@H]1O)[C@H](O)CO`, the Potency entry is “inactive”.
Regarding `CC(C)(OC1OC(CO)C(O)C(O)C1O)[C@H]1Oc2ccc3ccc(=O)oc3c2[C@H]1O` (stereo partly specified), the Potency entry was “inactive”.
With `CC1=CC2OC3CC4OC(=O)C=CC=CC(=O)OCCC(C)C(O)C(=O)OCC2(CC1)C4(C)C31CO1` (stereo unspecified), the Potency entry is “inactive”.
Take `CC1OC(OC2C(CO)OC(OCC3OC(OC(=O)[C@@]45CCC(C)(C)C[C@@H]4C4=CC[C@@H]6[C@@]7(C)CCC(OC8OCC(O)C(O)C8OC8OC(C)C(O)C(O)C8O)[C@@](C)(CO)C7CC[C@@]6(C)[C@]4(C)CC5)C(O)C(O)C3O)C(O)C2O)C(O)C(O)C1O` (stereo partly specified): the Potency result is “inactive”.
As to `C[C@H]1CC[C@@H]2[C@@H](C)[C@H]3C(C[C@H]4C5CC[C@H]6C[C@@H](O)CC[C@]6(C)C5CC[C@]34C)N2C1` (stereo partly specified), the Potency entry is “inactive”.
As to `CC(C)C(O)(C(=O)OC[C@@H]1CC[N+]2([O-])CCCC12)C(C)O` (stereo partly specified), the Potency entry is “inactive”.
On to `COc1ccc(-c2coc3cc(OC)ccc3c2=O)cc1`, for which the Potency result was “inactive”.
On to `COc1cc(CCC(C)=O)ccc1O`, for which the Potency result was “inactive”.
Regarding `CCCSSCCC`, the Potency result was “inactive”.
For `CC1(C)OC1COc1c2occc2cc2ccc(=O)oc12` (stereo unspecified), the Potency result is “inactive”.
On to `CCC[C@H]1C[C@H](C(=O)N[C@@H]([C@@H]2O[C@@H](SC)[C@@H](O)[C@@H](O)[C@@H]2O)[C@H](C)Cl)N(C)C1`, for which the Potency result is “inactive”.
Turning to `CC(C)c1cc(C(=O)N2Cc3ccc(CN4CCN(C)CC4)cc3C2)c(O)cc1O`, the Potency is 544 nM (active).

The next assay can be described thus: qHTS for Inhibitors of the Functional Ribonucleoprotein Complex (vRNP) of Lymphocytic Choriomeningitis Arenaviruses (LCMV): Viability assay - alamar blue signal for LCMV Primary Screen (AID 1347085). As to conditions: alamar blue viability counter-screen, LCMV vRNP screen cells; series mostly up to 57.5 µM. (In general: qHTS replaces the single test concentration by a dilution series.)
For the molecule `COc1ccc(-c2cnc(-c3cccnc3)o2)cc1`, the Potency entry was “inactive”.
In the case of `CC1OCCC1=O` (stereo unspecified), the Potency result was “inactive”.
On to `CC[C@H]1O[C@]2(CC[C@@H]1C)C[C@@H]1C[C@@H](C/C=C(\C)C[C@@H](C)/C=C/C=C3\CO[C@@H]4[C@H](O)C(C)=C[C@@H](C(=O)O1)[C@]34O)O2`, for which the Potency result is “inactive”.
As to `CCOc1ccc(O)cc1`, the Potency result was “inactive”.
Consider `O=C(NCCCCNCCCNC(=O)c1ccccc1)c1ccccc1`, for which the Potency entry is “inactive”.
On to `Cn1cc(C=C2C(=O)Nc3cccnc32)c2ccccc21`, for which the Potency entry was “inactive”.
With `O=c1c2ccccc2nc2n1CCC2`, the Potency entry was “inactive”.
As for `O=C(O)[C@H]1NC[C@H]2C[C@H]21`, the Potency entry is “inactive”.
For the molecule `COC(=O)c1cc(O)cc(OC)c1C(=O)c1c(O)cc(C)cc1O`, the Potency result is “inactive”.
Turning to `COC1C(O)C(CO)OC1n1cnc2c(=O)[nH]c(N)nc21` (stereo unspecified), the Potency entry is “inactive”.
Take `COC1C(O)C(O)C(O)C(O)C1O` (stereo unspecified): the Potency entry is “inactive”.
On to `NC1=N[C@H](O)[C@H]2C3O[C@]4(O)O[C@H](C(O)[C@@]2(N1)[C@@H]4O)C3(O)CO` (stereo partly specified), for which the Potency entry was “inactive”.
For `C=CC(C)(CCC=C(C)C)OC(=O)c1ccccc1` (stereo unspecified), the Potency result was “inactive”.
With `CCCC(=O)OC/C=C(\C)CCC=C(C)C`, the Potency entry was “inactive”.
With `CC1(C)CCc2c([nH]c3ccccc3c2=O)O1`, the Potency result is “inactive”.
With `CCCCC/C=C\C/C=C\C/C=C\C=C\C(O)CCCC(=O)O` (stereo unspecified), the activity change, negative = lower viability was 16.2% [at 0.757 µM].
On to `COc1c2ccoc2c(OC[C@@H](OC(C)=O)C(C)(C)O)c2oc(=O)ccc12`, for which the Potency result was “inactive”.
Consider `O=C1C[C@@H](c2ccc(O)c(O)c2)Oc2c1ccc(O[C@@H]1O[C@H](CO)[C@@H](O)[C@H](O)[C@H]1O)c2O`, for which the Potency entry is “inactive”.
Take `C=CCCCCCCCCCCCC(O)CC(O)COC(C)=O` (stereo unspecified): the Potency result is “inactive”.
As for `CC1(C)C[C@@H](O)[C@]2(C)CC[C@]3(C)C(=CCC4[C@@]5(C)CC[C@H](O)[C@](C)(CO)C5CC[C@]43C)[C@@H]2C1` (stereo partly specified), the Potency result was “inactive”.
For the molecule `COc1cc2c(cc1OC)-c1cc3ccc4c(c3c[n+]1CC2)OCO4`, the Potency result was “inactive”.
As for `COc1ccc2ccc(=O)oc2c1CC(=O)C(C)C`, the Potency result is “inactive”.
As to `Cn1c2ccccc2c2c3c(c4c5ccccc5n(CCC#N)c4c21)CNC3=O`, the Potency is 3850 nM (active).
As for `COc1ccc(-c2cc(=O)c3ccc(O)cc3o2)cc1`, the Potency result is “inactive”.
Turning to `COc1cc(C/C=C\c2ccccc2)c(OC)cc1O`, the Potency entry was “inactive”.
Same read-out and setting: as for `CCCCN(CCCC)CC(O)c1cc(Cl)cc2c1-c1ccc(Cl)cc1C2=Cc1ccc(Cl)cc1` (stereo unspecified), the entry is “inactive”; as for `CC(C)(O)CC[C@H](OC(=O)c1ccccc1)[C@](C)(O)[C@H]1CC[C@@]2(O)C3=CC(=O)[C@@H]4C[C@@H](O)[C@H](O)C[C@]4(C)C3CC[C@]12C` (stereo partly specified), “inactive”; as for `N#CC(=Cc1ccc(O)c(O)c1)C(=O)NCc1ccccc1`, “inactive”.
Take `O=C[C@H](O)[C@@H](O)[C@H](O[C@H]1O[C@H](CO)[C@@H](O[C@H]2O[C@H](CO)[C@@H](O)[C@H](O)[C@H]2O)[C@H](O)[C@H]1O)[C@H](O)CO`: the Potency entry is “inactive”.
Consider `CC(C)(OC1OC(CO)C(O)C(O)C1O)[C@H]1Oc2ccc3ccc(=O)oc3c2[C@H]1O` (stereo partly specified), for which the Potency entry was “inactive”.
As to `CC1=CC2OC3CC4OC(=O)C=CC=CC(=O)OCCC(C)C(O)C(=O)OCC2(CC1)C4(C)C31CO1` (stereo unspecified), the Potency result was “inactive”.
Still for that read-out and setting: as for `CC1OC(OC2C(CO)OC(OCC3OC(OC(=O)[C@@]45CCC(C)(C)C[C@@H]4C4=CC[C@@H]6[C@@]7(C)CCC(OC8OCC(O)C(O)C8OC8OC(C)C(O)C(O)C8O)[C@@](C)(CO)C7CC[C@@]6(C)[C@]4(C)CC5)C(O)C(O)C3O)C(O)C2O)C(O)C(O)C1O` (stereo partly specified), the entry is “inactive”; as for `C[C@H]1CC[C@@H]2[C@@H](C)[C@H]3C(C[C@H]4C5CC[C@H]6C[C@@H](O)CC[C@]6(C)C5CC[C@]34C)N2C1` (stereo partly specified), “inactive”; as for `CC(C)C(O)(C(=O)OC[C@@H]1CC[N+]2([O-])CCCC12)C(C)O` (stereo partly specified), “inactive”.
On to `COc1ccc(-c2coc3cc(OC)ccc3c2=O)cc1`, for which the Potency result was “inactive”.
Consider `COc1cc(CCC(C)=O)ccc1O`, for which the Potency result was “inactive”.
As for `CCCSSCCC`, the Potency result is “inactive”.
Turning to `CC1(C)OC1COc1c2occc2cc2ccc(=O)oc12` (stereo unspecified), the Potency entry is “inactive”.
Take `CCC[C@H]1C[C@H](C(=O)N[C@@H]([C@@H]2O[C@@H](SC)[C@@H](O)[C@@H](O)[C@@H]2O)[C@H](C)Cl)N(C)C1`: the Potency result was “inactive”.
As for `CC(C)c1cc(C(=O)N2Cc3ccc(CN4CCN(C)CC4)cc3C2)c(O)cc1O`, the Potency was 685 nM (active).
